Measured values: ChEMBL document CHEMBL5308504, “Tm Shift (DSF) assay results for EUbOPEN Chemogenomics Library” (2023)

Target: Bromodomain-containing protein 4 (Homo sapiens) (UniProt O60885)
Settings: Compound concentration 20.0 uM, Protein concentration 2.0 uM, Result type QC Liability

Q: For `COc1ccc(COc2ccc(Cc3cnc(N)nc3N)cc2OC)cc1`, which ΔTm is on record?
A: The ΔTm was -1.17 °C.

Q: How did the ΔTm turn out when `N=C(N)Nc1cc(C2CCNCC2)cc(C(F)(F)F)c1` was run?
A: The ΔTm was -0.1 °C.

Q: `CCCCOc1c(C(=O)c2c(F)cc(C)cc2F)c[nH]c2nncc1-2` was tested. Which ΔTm did it give?
A: Its ΔTm is -0.5 °C.

Q: For `C[C@@H]1CC(=O)N(C2CC2)N=C1c1ccc(NC(=O)N2Cc3ccncc3C2)cc1`, which ΔTm is on record?
A: Its ΔTm is -0.04 °C.

Q: Which ΔTm does the source give for `Cc1ccc(-n2nc(C(C)(C)C)cc2NC(=O)Nc2ccccc2F)cc1` here?
A: The ΔTm was -1.72 °C.

Q: With `CCc1ccccc1C(=O)Nc1n[nH]c2c(C)c(F)c(C3C(C#N)=C(C)N(C)C(C)=C3C#N)cc12` as the molecule, how does the ΔTm read?
A: The ΔTm was -3.05 °C.

Q: How did the ΔTm turn out when `COc1cc(C)c(S(=O)(=O)N(C)CCC(=O)N[C@H]2CC[C@@H](N3CCC4CN(C)CC4C3)CC2)c(C)c1` (some centres undefined) was run?
A: Its ΔTm is -4.82 °C.

Q: `CCCc1c(OCCCOc2ccc(OCC(=O)O)cc2)ccc(C(C)=O)c1O` was tested. Which ΔTm did it give?
A: The ΔTm was -2.92 °C.

Q: For `O=C(O)c1ccc(CN2C[C@@H]3C[C@H]2CN3Cc2ccc(Oc3ccc(-c4ncco4)cc3)cc2)cc1`, which ΔTm is on record?
A: Its ΔTm is -2.1 °C.

Q: Which ΔTm does the source give for `CCCCc1c(-c2ccccc2)nc(N)nc1-c1ccc(OCc2ccccc2)c(F)c1F` here?
A: The ΔTm was -11.4 °C.

Q: Which ΔTm does the source give for `O=C(O)c1ccc2c(c1)nc(NCc1ccccc1)c1ncncc12` here?
A: Its ΔTm is -2.21 °C.

Q: `CS(=O)(=O)c1cc(C2(NC(=O)c3cncc4c3cnn4-c3ccc(F)cc3)CC2)ccn1` was tested. Which ΔTm did it give?
A: Its ΔTm is -1.64 °C.

Q: Which ΔTm does the source give for `CCC(C)(C)CC[C@H](NC(=O)N1CCOCC1)C(=O)NC1(C#N)CCN(C)CC1` here?
A: Its ΔTm is -0.41 °C.

Q: With `CC1=C(C(=O)OCCO)[C@@H](c2ccc(C#N)cc2)NC(=O)N1c1cccc(C(F)(F)F)c1` as the molecule, how does the ΔTm read?
A: Its ΔTm is 0.01 °C.

Q: With `O=C(O)c1cc2cc(Cc3cccnc3)ccc2o1` as the molecule, how does the ΔTm read?
A: Its ΔTm is -1.5 °C.

Q: For `C[C@@H](COCCC(=O)N1CCN(c2ncc(C(F)(F)F)cn2)CC1)Nc1cn[nH]c(=O)c1C(F)(F)F`, which ΔTm is on record?
A: The ΔTm was -1.99 °C.

Q: `CS(C)(=O)=Nc1ccc(-c2ccc(-c3nc4[nH]c(O[C@@H]5CO[C@H]6[C@@H]5OC[C@H]6O)nc4cc3Cl)cc2)cc1` was tested. Which ΔTm did it give?
A: Its ΔTm is 1.46 °C.

Q: With `CCCCC[C@@](C)(O)/C=C/[C@H]1C(=O)CC(O)C1C/C=C\CCCC(=O)O` (some centres undefined) as the molecule, how does the ΔTm read?
A: The ΔTm was -1.7 °C.

Q: For `NC(=O)C1CCCc2c1[nH]c1ccc(Cl)cc21` (centres undefined), which ΔTm is on record?
A: Its ΔTm is -1.42 °C.

Q: `CCCN1C(=O)c2ccc(Cl)cc2Nc2ncccc21` was tested. Which ΔTm did it give?
A: The ΔTm was 0.34 °C.

Q: How did the ΔTm turn out when `O=C(CCCN1CCC(O)(c2ccc(Cl)cc2)CC1)c1ccc(F)cc1` was run?
A: Its ΔTm is -3.1 °C.

Q: With `Cc1csc(-c2nnc(Nc3ccc(Oc4ncccc4-c4ccnc(N)n4)cc3)c3ccccc23)c1` as the molecule, how does the ΔTm read?
A: The ΔTm was 11.5 °C.

Q: `COc1cc(F)ccc1-c1ncnc(Nc2cccc(C[S@](C)(=N)=O)c2)n1` was tested. Which ΔTm did it give?
A: The ΔTm was 0.48 °C.

Q: With `CN1C(=O)c2ccccc2N(C)c2nc(Nc3cnn(C4CCNCC4)c3)ncc21` as the molecule, how does the ΔTm read?
A: Its ΔTm is 3.95 °C.

Q: For `Cn1ncc(NC(=O)c2nc(-c3c(F)cccc3F)sc2N)c1N1CC[C@@H](N)[C@H](F)CC1`, which ΔTm is on record?
A: The ΔTm was -1.02 °C.

Q: `CN(C)[C@H]1CCN(c2cc(C(F)(F)F)c(C#N)c(Nc3cccc(CCC(=O)O)c3)n2)C1` was tested. Which ΔTm did it give?
A: Its ΔTm is -0.8 °C.

Q: How did the ΔTm turn out when `CC(C)C(=O)N1CCC(c2cn(C)c3ncc(NC(=O)c4cccc(C#N)c4)c(C(F)(F)F)c23)CC1` was run?
A: Its ΔTm is -2.27 °C.

Q: `N#Cc1c(SCc2csc(-c3ccc(Cl)cc3)n2)nc(N2CCCC2)c(C#N)c1-c1ccc(OCCO)cc1` was tested. Which ΔTm did it give?
A: The ΔTm was -0.25 °C.

Q: How did the ΔTm turn out when `O=C(Cc1ccccc1[N+](=O)[O-])Nc1ccc(-c2ccc(C(O)(C(F)(F)F)C(F)(F)F)cc2F)cc1` was run?
A: The ΔTm was -0.72 °C.

Q: With `CC(C)(C)NC(=O)c1cncn1C1CCN(c2ccc(-c3nnc(C(F)(F)F)o3)cn2)CC1` as the molecule, how does the ΔTm read?
A: The ΔTm was -0.5 °C.

Q: `Cc1ccccc1Oc1cc(-n2c(=O)cc(C(F)(F)F)[nH]c2=O)c2ccccc2c1Cl` was tested. Which ΔTm did it give?
A: The ΔTm was -1.47 °C.

Q: Which ΔTm does the source give for `CC(C)N(CCCCOCC(=O)O)c1cnc(-c2ccccc2)c(-c2ccccc2)n1` here?
A: Its ΔTm is -1.87 °C.

Q: Which ΔTm does the source give for `Nc1nccc(-c2c(-c3ccc(F)cc3)ncn2C2CCCCC2)n1` here?
A: The ΔTm was 0.24 °C.

Q: For `CC(C)(C)c1cc(NC(=O)c2csc(Nc3ccc(Cl)cc3)n2)no1`, which ΔTm is on record?
A: The ΔTm was -0.97 °C.

Q: Which ΔTm does the source give for `COc1cc2nc(-c3cc(F)ccc3O)nc(N[C@@H]3CNC[C@H]3C(C)(C)O)c2cc1OC` here?
A: The ΔTm was 1.15 °C.

Q: `COc1cc(-c2cncc(-c3ccc(N4CCN(C(C)C)CC4)cc3)c2C)cc(F)c1C(N)=O` was tested. Which ΔTm did it give?
A: Its ΔTm is -2.5 °C.

Q: Which ΔTm does the source give for `Cc1cc(-c2cnc(N)c3c(-c4ccc5scnc5c4)csc23)n(C)n1` here?
A: Its ΔTm is -1.04 °C.

Q: For `Cc1nn(C)c(COc2ccc(N3CCN(S(=O)(=O)N(C)C)CC3)cc2)c1-c1cccc2c(CCCOc3cccc4ccccc34)c(C(=O)O)n(CCN3CCOCC3)c12`, which ΔTm is on record?
A: Its ΔTm is -12.6 °C.

Q: How did the ΔTm turn out when `Cc1cc(=O)n(C)c2cc(N3C(=O)CC[C@H](NS(=O)(=O)CC(C)C)[C@H]3c3ccc(Cl)cc3)ccc12` was run?
A: Its ΔTm is -3.01 °C.
